Laboratory results reported in PubChem BioAssay AID504833 (Johns Hopkins Ion Channel Center, 2011).
The whole screen tested about 2,500 compounds, of which about 2,200 (88%) were called active. So high a share suggests a set chosen from earlier hits. A selection follows. Unmarked numbers belong to inactive results.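 Rule for the calls: active = primary screen active, with duplicate mean activation above negative control mean plus 3 SD (cut at about 11% in these data); inactive = the rest.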

target: High affinity choline transporter 1 (Homo sapiens) (UniProt Q9GZV3); experiment: CHT activators, confirmation, cell-based, membrane potential dye, duplicate (AID 504833); conditions: CHT-expressing cells, membrane potential dye fluorescence (FDSS); at 10 µM; active compounds read high; % of choline EC20–EC90 response window; HEK293 expressing CHT LV-AA mutant; choline added at its EC20
Sequence (Q9GZV3 whole entry, looked up): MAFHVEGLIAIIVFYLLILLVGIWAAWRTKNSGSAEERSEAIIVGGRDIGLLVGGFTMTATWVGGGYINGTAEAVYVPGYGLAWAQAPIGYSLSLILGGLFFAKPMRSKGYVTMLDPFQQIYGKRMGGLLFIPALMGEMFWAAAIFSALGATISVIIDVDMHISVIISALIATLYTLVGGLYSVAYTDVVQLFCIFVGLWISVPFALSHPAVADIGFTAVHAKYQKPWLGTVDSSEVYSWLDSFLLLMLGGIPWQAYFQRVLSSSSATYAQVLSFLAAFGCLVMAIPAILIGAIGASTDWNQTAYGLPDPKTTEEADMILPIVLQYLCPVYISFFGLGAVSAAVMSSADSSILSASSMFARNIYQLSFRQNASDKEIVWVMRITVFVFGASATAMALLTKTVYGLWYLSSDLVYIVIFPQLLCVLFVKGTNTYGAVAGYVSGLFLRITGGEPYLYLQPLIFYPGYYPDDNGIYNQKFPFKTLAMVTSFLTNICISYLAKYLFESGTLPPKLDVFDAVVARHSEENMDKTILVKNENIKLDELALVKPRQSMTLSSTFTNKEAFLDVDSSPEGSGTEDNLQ

Row | SMILES | activation
1 | Cc1cc(=O)oc2c(C)c(OC(C)C(=O)NC3CCN(Cc4ccccc4)CC3)ccc12 (stereo unspecified) | 56.9% (active)
2 | Cc1nc(N=C(N)N)nc2c(C)cccc12 | 49.8% (active)
3 | CN1CCN(c2nc(Nc3ccc(O)cc3)nc3ccccc23)CC1 | 44.2% (active)
4 | COc1cccc(C(=O)NC(=O)Nc2nc(C)cc(C(F)(F)F)n2)c1 | 49.4% (active)
5 | Cc1cccn2c(=O)c3cc(C#N)c(=O)n(CCCN4CCOCC4)c3nc12 | 42.7% (active)
6 | CCCCCCCCCCOC(=O)Cn1c(COc2cccc(OC)c2)[n+](C)c2ccccc21 | 63.2% (active)
7 | CC1=CC(C)(C)N(C(=O)CSc2nnc(-c3ccccc3)o2)c2ccc(C)cc21 | 7.25%
8 | CC(=O)N1CC[n+]2c(-c3ccc([N+](=O)[O-])cc3)csc21 | 38.1% (active)
9 | COc1cc2c(cc1OC)C(Nc1ccc(S(N)(=O)=O)cc1)=NC(C)(C)C2 | 71.7% (active)
10 | CCCCn1c(N)c(N(CCC(C)C)C(=O)c2ccc(COc3ccccc3)o2)c(=O)[nH]c1=O | 24.5% (active)
11 | Cc1ccc2c(c1)N(CC(=O)N(Cc1ccccn1)Cc1ccco1)C(=O)C(C(C)C)O2 (stereo unspecified) | 30.6% (active)
12 | COC(=O)c1ccc(C(NC(=O)OCc2ccccc2)/C(C)=C/[C@@H](C)C(=O)NCc2ccc(OC)c(OC)c2)cc1 (stereo partly specified) | 22.6% (active)
13 | CN(C)/C=C/C(=O)c1cnc2sccn2c1=O | 42.8% (active)
14 | Cc1ccccc1C(=O)NCC(c1ccco1)N1CCc2ccccc21 (stereo unspecified) | 9.36%
15 | Clc1ccc(C[n+]2cc(-c3ccc(Cl)cc3)n3c2CCC3)cc1 | 57.3% (active)
16 | Cc1nc2c(-c3ccccc3)c(C)[nH]n2c(=O)c1Cl | 8.04%
17 | COc1ccccc1NC(=O)CN(c1ccccc1OC)S(=O)(=O)c1ccccc1 | 12% (active)
18 | Cc1nnc(-c2ccc(Oc3ccc(C)c(C)c3)c([N+](=O)[O-])c2)o1 | 15% (active)
19 | Cn1c(=O)n(Cc2ccco2)c(=N)c2c3c(sc21)CCCC3 | 30.6% (active)
20 | Cn1c(=NC(=O)c2cnccn2)sc2ccccc21 | 55.7% (active)
21 | CCN1CCCC1CNC(=O)c1cc2c(=O)n(C)c3ccccc3c2n1C (stereo unspecified) | 44.7% (active)

Row | SMILES | activation
22 | Cc1c(C)c2c(OCC(=O)N[C@@H](C(=O)O)c3ccccc3)cc3c(c2oc1=O)CCC(C)(C)O3 | 7.79%
23 | Cc1c(CCOC(=O)CC23CC4CC(CC(C)(C4)C2)C3)sc[n+]1Cc1ccc([N+](=O)[O-])cc1 | 26.9% (active)
24 | CCn1cc(S(=O)(=O)c2cccc(C)c2)c(=O)c2cc(F)c(N3CCN(C)CC3)cc21 | 52.5% (active)
25 | CN(C)c1ccnc(Nc2ccc(F)cc2)c1C#N | 52.3% (active)
26 | CCOC(=O)c1cccnc1NC(=O)c1ccncc1 | 35.3% (active)
27 | O=C(Nc1ccncc1)c1ccc(Cl)c([N+](=O)[O-])c1 | 35.4% (active)
28 | COc1ccccc1NC(=O)CSc1nnc(-c2ccoc2C)n1CCc1ccccc1 | 3.73%
29 | O=C1c2ccccc2C(=O)c2c1cccc2N1CCN(CCO)CC1 | 47.2% (active)
30 | O=C(c1ccc(F)c(S(=O)(=O)N2CCOCC2)c1)N(CCc1ccccc1)Cc1ccccc1 | 19.7% (active)
31 | COc1ccc2nc(/N=C(\N)NC(=O)Nc3ccccc3)nc(C)c2c1 | 6.06%
32 | CN1CCN(c2cc3c(cc2F)c(=O)c(C(=O)O)cn3CCF)CC1 | 63.4% (active)
33 | COc1cc2c(cc1OC)C(c1cccc([N+](=O)[O-])c1)=NCC2 | 68.6% (active)
34 | COc1nc(N=C(N)N)nc2c(C)cccc12 | 40.5% (active)
35 | CCN1C(=NCCc2cccnc2)N[C@@H](c2ccccc2)[C@H](C(=O)OC)[C@H]1C | 14% (active)
36 | Nc1scc[n+]1Cc1cccc2cccnc12 | 42.7% (active)
37 | Nc1ccccc1SCc1cc([N+](=O)[O-])cc2c1OCOC2 | 33.2% (active)
38 | Cc1ccc(-n2c(C)cc(/C=N\NC(=O)CC(=O)NC(C)C)c2C)cc1 | 33.2% (active)
39 | Cc1nc2ccccc2c(=O)n1CCCn1ccnc1 | 22.6% (active)
40 | COc1ccc(Nc2nnc(C)c3ccccc23)cc1 | 38.3% (active)
41 | CCOc1ccc(C2c3[nH]c4ccccc4c3CCN2Cc2cccn2-c2ncccn2)cc1 (stereo unspecified) | 17.1% (active)
42 | COc1ccc(Cn2c(-c3ccc(Cl)cc3)c[n+]3ccccc23)cc1 | 73.3% (active)

Row | SMILES | activation
43 | C=CCNc1nnc(C)c2ccccc12 | 55.7% (active)
44 | CC1(C)Cc2c(sc3nc4n(c(=N)c23)CCCCC4)CO1 | 40.2% (active)
45 | CN1CCc2c(sc3c2c(NCc2ccco2)nc2nnnn23)C1 | 73.5% (active)
46 | Clc1ccc(COn2c(-c3ccc(Cl)cc3Cl)nc3ncccc32)cc1 | 36.3% (active)
47 | Cc1cc(NC(=O)c2cnn3cccnc23)n(-c2ccccc2)n1 | 52.8% (active)
48 | O=C(Nc1ccccc1N1CCN(c2ccccc2)CC1)c1cccc(F)c1 | 36.2% (active)
49 | CC(C)CC(COCc1ccc(Cl)cc1)N1CCN(C(=O)c2ccc(C(F)(F)F)cc2)CCC1=O (stereo unspecified) | 33.6% (active)
50 | CCCCCCCCCCOC(=O)Cn1c(COc2ccc(C)cc2)[n+](C)c2ccccc21 | 49.5% (active)
51 | COC(=O)c1sc(C(F)(F)F)c(-c2ccccc2)c1S(=O)(=O)N(C)C | 27.1% (active)
52 | C[C@H]1CCC(=O)N([C@H](CSc2ccccc2)Cc2ccccc2)CC1 | 12% (active)
53 | CCn1c(/C=C/Nc2ccccc2)[n+](CC)c2ccc(C(=O)OCC(F)(F)F)cc21 | 68.4% (active)
54 | CCOC(=O)c1cn(CC)c2cc(F)c(F)cc2c1=O | 50.9% (active)
55 | COc1ccc2c(c1)cc1n2CCN=C1NN | 49% (active)
56 | CC(=O)c1ccccc1OCc1ccc(C(=O)c2ccccc2)cc1 | 25% (active)
57 | CCCCN(CCCC)CC(O)Cn1c2ccccc2c(=O)c2ccccc21 (stereo unspecified) | 44.6% (active)
58 | C[C@]1(C(=O)NCCc2c[nH]c3ccccc23)C=C[C@@H](Cc2ccccc2)N1C(=O)c1ccccc1 | 10.8% (active)
59 | Cn1c(=O)[nH]c(=O)c2c1nc(N1CCN(CCO)CC1)n2CCSc1nc2ccccc2s1 | 69.4% (active)
60 | Cc1nnc(C)c2c(C)n(N)c(C)c12 | 19.2% (active)
61 | CC(Sc1nc2ccccc2c(=O)n1Cc1ccco1)C(=O)c1ccccc1 (stereo unspecified) | 16.9% (active)
